Where “and” joins values, the source holds several entries; their conditions need not be identical. Equal values may be shown once. Calls of active or inactive are those of the source.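 How the source made its calls, unless noted: active means compounds killing one labelled cell type while sparing the other, by normalised counts and ratio limits, not self-fluorescent; inactive means the rest.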
Assays:
[1] = stimulators of insulin release from INS-1E, primary screen, cell-based, 5 mM glucose, NPC library (AID 1117329;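 active means compound raises insulin release from rat beta cells at 5 mM glucose, no numeric limit stated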); details: rat INS-1E insulin secretion, at 10 µM, stronger effect = higher value
[2] = growth inhibition of GSK3B-pretreated HCT116 cells – cell-based, CellTiter-Glo, 0.2 to 20 µM (AID 1117336;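 active means compounds lowering colon cancer cell viability after pretreatment blocking the GSK3B kinase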); details: HCT116 viability after GSK3B inhibitor, at 20 µM, stronger effect = higher value
[3] = inhibition of endothelial tube formation, primary screen, imaging, VEGF stimulated, CD31 staining, tube area, NPC library (AID 1117340;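 active means compound that reduces growth-factor-driven endothelial tube area in a mixed cell culture, no cutoff stated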); details: VEGF-stimulated ADSC/ECFC co-culture, at 10 µM, stronger effect = higher value
[4] = glucagon-like peptide 1 release enhancers, primary assay, NCI-H716 cell line, NPC library (AID 1117341;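 active means compound raises GLP1 secretion from the human gut endocrine cells, with no numeric limit stated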); details: NCI-H716 cells, at 10 µM, stronger effect = higher value
[5] = HCT116 colon cancer cell growth inhibition, primary screen, CellTiter-Glo luminescence, NPC library (AID 1117342;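 active means compounds that lower survival of HCT116 colon cancer cells in the luminescence readout, no numeric limit stated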); details: at 20 µM (top of the series)
[6] = CellTiter-Glo luminescent readout of SW480 viability loss, NPC library primary (AID 1117343;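 active means compounds that lower viability of the colon cancer cells in the luminescence readout, with no numeric limit stated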); details: CellTiter-Glo luminescence; at 20 µM (top of the series)
[7] = decreased DLD-1 cellular survival, CellTiter-Glo luminescent readout, NPC compound collection, primary HTS (AID 1117346;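 active means compounds that lower survival of DLD-1 colon cancer cells in the luminescence readout, no cutoff given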); details: DLD-1 viability, CellTiter-Glo luminescence; at 20 µM (top of the series)
[8] = target: 6-phosphogluconate dehydrogenase, decarboxylating (Homo sapiens) (UniProt P52209); assay: 6PGD enzyme inhibitors, primary screen, biochemical, human, recombinant enzyme, NADPH absorbance (AID 1159550;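 active means at least 20% inhibition of 6-phosphogluconate dehydrogenase activity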); details: recombinant 6PGD, NADPH absorbance 341 nm; at 10 µM; stronger effect = higher value
[9] = differential killing of epithelial or mesenchymal cells, primary screen, imaging, PC-3E GFP, TEM4-18 mCherry, co-culture (AID 1345086); details: imaging cell counts, at 1 µM; for red/green cell ratio (normalised): actives lie on both sides, counts scaled to control wells, 1 = unselective;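 on all read-outs here: cells exposed to compound for 72 h before imaging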;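 on red/green cell ratio (normalised): normalised mesenchymal count divided by normalised epithelial count so high means epithelial killing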
[10] = measured here: epithelial PC-3E GFP cell survival
[11] = measured here: mesenchymal TEM4-18 mCherry cell survival

6-phosphogluconate dehydrogenase, decarboxylating (Homo sapiens), sequence (P52209 whole entry, looked up): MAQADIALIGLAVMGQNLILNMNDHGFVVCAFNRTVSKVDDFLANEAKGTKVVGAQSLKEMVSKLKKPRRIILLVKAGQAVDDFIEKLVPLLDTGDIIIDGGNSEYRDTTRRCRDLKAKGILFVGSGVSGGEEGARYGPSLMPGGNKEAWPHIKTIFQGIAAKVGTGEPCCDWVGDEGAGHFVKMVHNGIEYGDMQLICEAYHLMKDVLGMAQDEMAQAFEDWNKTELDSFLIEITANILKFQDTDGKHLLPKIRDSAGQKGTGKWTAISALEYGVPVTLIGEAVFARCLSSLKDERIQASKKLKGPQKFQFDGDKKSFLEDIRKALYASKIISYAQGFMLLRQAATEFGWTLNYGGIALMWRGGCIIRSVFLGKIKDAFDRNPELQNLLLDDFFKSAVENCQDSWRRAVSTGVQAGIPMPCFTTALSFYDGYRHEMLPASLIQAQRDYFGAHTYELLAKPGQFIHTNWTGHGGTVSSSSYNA

| Structure (SMILES) | insulin secretion stimulation [1] | viability decrease [2] | tube area decrease [3] | GLP1 secretion stimulation [4] | inhibition of viability [5] | viability decrease (inhibition) [6] | viability decrease (inhibition) [7] | inhibition [8] | red/green cell ratio (normalised) [9] | normalised cell number [9, 10] | normalised cell number [9, 11] |
| --- | --- | --- | --- | --- | --- | --- | --- | --- | --- | --- | --- |
| CCCCCCCCCCCCCCCCCCOCC(O)CO (centres undefined) | 1.3% (inactive) | -5.2% (inactive) | 7.6% (inactive) | 30.1% (active) | -10.7% (inactive) | 4.8% (inactive) | -8.8% (inactive) | -2.18% (inactive) | 1 (inactive) | 0.96 | 0.96 |
| C[C@H](N)[C@H](O)c1cccc(O)c1 | -3.4% (inactive) | -13.4% (inactive) | 12.1% (inactive) | -3.4% (inactive) | -3.1% (inactive) | 37.4% (inactive) | 1.5% (inactive) | 13.9% (inactive) | 1.4 (inactive) | 0.79 | 1.1 |
| Cc1ccc(C(C)C)cc2c(C)ccc1-2 | -0.7% (inactive) | -28.6% (inactive) | 15.5% (inactive) | -6.3% (inactive) | 5.77% (inactive) | -9.4% (inactive) | -6.8% (inactive) | -19.1% (inactive) | 0.74 (inactive) | 1.25 | 0.92 |
| CCN(CC)CCOC(=O)C(c1ccccc1)c1ccccc1 | 13.6% (inactive) | -6.6% (inactive) | 17.8% (inactive) | 0.6% (inactive) | 8.4% (inactive) | -5.9% (inactive) | 5.6% (inactive) | -7.73% (inactive) | 1.2 (inactive) | 1.02 | 1.22 |
| CC(=O)Nc1c(I)cc(I)c(C(=O)O)c1I | 0.6% (inactive) | -43.4% (inactive) | 34.2% (inactive) | 0.7% (inactive) | 4.5% (inactive) | -4.3% (inactive) | 0.1% (inactive) | -3.44% (inactive) | 0.94 (inactive) | 1.19 | 1.12 |
| Nc1ccc(S(=O)(=O)Nc2cnc3ccccc3n2)cc1 | 1.2% (inactive) | 21% (inactive) | -18.5% (inactive) | 4.1% (inactive) | 0.93% (inactive) | -1% (inactive) | -9.7% (inactive) | 10.4% (inactive) | 1.03 (inactive) | 1.09 | 1.11 |
| CCN1CCCC(OC(=O)C(c2ccccc2)c2ccccc2)C1 (centres undefined) | 133% (active) | 3.4% (inactive) | 18.5% (inactive) | 1.3% (inactive) | 68.8% (active) | 71.6% (active) | 46.5% (inactive) | -9.18% (inactive) | 1.28 (inactive) | 0.93 | 1.19 |
| CN1CCC(=C2c3ccccc3Sc3ccccc32)CC1 | 28.8% (active) | 77.2% (active) | 51.9% (active) | -3.3% (inactive) | 36.4% (inactive) | 80.2% (active) | 23.6% (inactive) | 13.2% (inactive) | 1.08 (inactive) | 1.03 | 1.11 |
| Cc1c(C(N)=O)cc([N+](=O)[O-])cc1[N+](=O)[O-] | -3.2% (inactive) | 13.7% (inactive) | -5.4% (inactive) | 2.8% (inactive) | -20% (inactive) | 34% (inactive) | 19.3% (inactive) | -17.5% (inactive) | 0.99 (inactive) | 0.91 | 0.9 |
| O=C(O)CCNC(=O)c1ccccc1 | -1% (inactive) | 6.3% (inactive) | -2% (inactive) | -0.3% (inactive) | -7.2% (inactive) | -1.3% (inactive) | 6.4% (inactive) | 2.23% (inactive) | 0.71 (inactive) | 1.22 | 0.87 |
| C=CCc1ccccc1OCC(O)CNC(C)C (centres undefined) | 2.2% (inactive) | -6.8% (inactive) | -1.1% (inactive) | 1.4% (inactive) | 34.3% (inactive) | 27.3% (inactive) | 12% (inactive) | -12.3% (inactive) | 1 (inactive) | 1.2 | 1.2 |
| CN(C)C(=O)Oc1cccc([N+](C)(C)C)c1 | -0.9% (inactive) | 10% (inactive) | -12.9% (active) | 1.3% (inactive) | 2.9% (inactive) | -16.1% (inactive) | -5.8% (inactive) | -2.26% (inactive) | 1.18 (inactive) | 0.88 | 1.04 |
| Cc1cc(=O)n(-c2ccccc2)n1C | -0.2% (inactive) | -26.3% (inactive) | -3.4% (inactive) | 0.4% (inactive) | 1.15% (inactive) | 4% (inactive) | -8.2% (inactive) | 6.71% (inactive) | 1.02 (inactive) | 1.24 | 1.26 |
| O=C1OCCN1/N=C/c1ccc([N+](=O)[O-])o1 | -3% (inactive) | 24.6% (inactive) | -8.5% (inactive) | 5.7% (inactive) | 12.3% (inactive) | 74.9% (active) | 25.6% (inactive) | 12.5% (inactive) | 1.17 (inactive) | 0.95 | 1.11 |
| O=C1OC(c2ccc(O)cc2)(c2ccc(O)cc2)c2ccccc21 | 11.5% (inactive) | 31.1% (inactive) | 14.1% (inactive) | 11.8% (inactive) | 12% (inactive) | 80.7% (active) | 43.5% (inactive) | -2.11% (inactive) | 1.12 (inactive) | 0.94 | 1.05 |
| COc1cc(OC)cc(OC)c1 | 2.1% (inactive) | -6.5% (inactive) | 7.3% (inactive) | -0.4% (inactive) | -3.13% (inactive) | -10.2% (inactive) | -8.5% (inactive) | 14.4% (inactive) | 0.87 (inactive) | 1.26 | 1.09 |
| Nc1ccc(N=Nc2ccccc2)c(N)n1 | 0.5% (inactive) | 43.4% (inactive) | 36.8% (inactive) | -4.7% (inactive) | 29% (inactive) | 31.9% (inactive) | 16% (inactive) | 3.23% (inactive) | 0.86 (inactive) | 1.07 | 0.92 |
| Cc1cc(C)cc(OCC2CNC(=O)O2)c1 (centres undefined) | -0.5% (inactive) | 4.3% (inactive) | 12.5% (inactive) | -1.5% (inactive) | 3.1% (inactive) | 13.1% (inactive) | 6% (inactive) | 3.16% (inactive) | 1.5 (inactive) | 0.43 | 0.64 |
| CN(C)CCC(c1ccccc1)c1ccccn1 (centres undefined) | 1.3% (inactive) | -40.9% (inactive) | 1.9% (inactive) | 1.5% (inactive) | 3.55% (inactive) | 12.1% (inactive) | -7.2% (inactive) | -0.335% (inactive) | 1.11 (inactive) | 0.86 | 0.95 |
| Cc1c(N(C)C)c(=O)n(-c2ccccc2)n1C | 0.4% (inactive) | -152% (inactive) | 8.4% (inactive) | -1.9% (inactive) | -13.5% (inactive) | -4.8% (inactive) | -6.4% (inactive) | 13.9% (inactive) | 0.85 (inactive) | 1.18 | 1 |
| CCCc1ncc(C[n+]2ccccc2C)c(N)n1 | 0.95% (inactive) | -5.4% (inactive) | 6.7% (inactive) | 0.7% (inactive) | -12.5% (inactive) | -33.4% (inactive) | -13.4% (inactive) | -3.15% (inactive) | 0.95 (inactive) | 1.35 | 1.28 |
| CN(C)[C@@H]1C(=O)C(C(N)=O)=C(O)[C@@]2(O)C(=O)C3=C(O)c4c(O)ccc(Cl)c4[C@@H](O)[C@H]3C[C@@H]12 | 0.9% (inactive) | -29.7% (inactive) | 17.3% (inactive) | 10.2% (inactive) | 57% (active) | 107% (active) | 94.7% (active) | 0.718% (inactive) | 0.96 (inactive) and 1.05 (inactive) | 1.09 and 1.32 | 1.05 and 1.38 |
| NC[C@H]1O[C@H](O[C@H]2[C@H](O)[C@@H](O[C@H]3O[C@H](CO)[C@@H](O)[C@H](N)[C@H]3O)[C@H](N)C[C@@H]2N)[C@H](N)[C@@H](O)[C@@H]1O | -0.7% (inactive) | -7.8% (inactive) | -8.4% (inactive) | 1.5% (inactive) | 9.9% (inactive) | 6.5% (inactive) | -1.7% (inactive) | 5.79% (inactive) | 1.19 (inactive) | 1.1 | 1.31 |
| CC(=O)Nc1cccc(O)c1 | 1.1% (inactive) | -1.55% (inactive) | -19.6% (inactive) | -0.3% (inactive) | -14.5% (inactive) | 32.8% (inactive) | 4.35% (inactive) | 11.9% (inactive) | 0.95 (inactive) | 0.83 | 0.79 |
| CCCCCCCCCCCCCCCCOP(=O)([O-])OCC[N+](C)(C)C | 0% (inactive) | 100% (active) | 12.2% (inactive) | 2.7% (inactive) | 100% (active) | 120% (active) | 103% (active) | 17% (inactive) | 0.8 (inactive) | 1.32 | 1.06 |
| Cc1cc(=O)[nH]c(=S)[nH]1 | -0.5% (inactive) | 0.65% (inactive) | -25.4% (inactive) | 1.6% (inactive) | -2.3% (inactive) | 11.6% (inactive) | 0.15% (inactive) | -2.01% (inactive) | 0.93 (inactive) | 0.99 | 0.92 |
| CC1CCC(NC(=O)N(CCCl)N=O)CC1 (centres undefined) | 2% (inactive) | -24.4% (inactive) | 25.1% (inactive) | 1.7% (inactive) | -2.27% (inactive) | 12.6% (inactive) | -14.1% (inactive) | 2.66% (inactive) | 1.17 (inactive) | 1.17 | 1.37 |
| Cc1ccc2c(Cl)cc(Cl)c(O)c2n1 | -0.8% (inactive) | -3.9% (inactive) | 9.4% (inactive) | 2% (inactive) | 2.45% (inactive) | 14.8% (inactive) | 3.5% (inactive) | 6.51% (inactive) | 0.8 (inactive) | 1.22 | 0.98 |
| CCCCOc1ccc(OCCCN2CCOCC2)cc1 | 0.6% (inactive) | -10.8% (inactive) | 15.4% (inactive) | -1.7% (inactive) | 24.8% (inactive) | 46.8% (inactive) | 22.7% (inactive) | -17.9% (inactive) | 0.85 (inactive) | 1.15 | 0.98 |

Source: PubChem BioAssay
